Drawing on PubChem BioAssay (NCI), this text covers growth for eight compounds.

Compounds without any hit were thinned out: in the full panel of roughly 83,000, 20% have a hit.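 Activity criterion: percent growth below 10, measured after cells in 96-well plates were exposed to a single compound concentration for 48 hours.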 Values without a mark were called inactive. Active and inactive are the calls of the source.

Among the test systems are NCI-H23 lung; NCI-H226 lung; NCI-H322M lung; HOP-62 NSCLC; NCI-H460 lung; NCI-H522 lung; A549/ATCC NSCLC; 786-0 renal; DU-145 prostate; K-562 leukemia; MALME-3M melanoma; MDA-MB-231 breast; RXF 393 renal; SF-268 CNS; SF-295 CNS; SF-539 CNS; UACC-257 melanoma; M14 melanoma; HCT-15 colon; COLO 205 colon.
Common to all, as to assay: NCI-60 one-dose screen, 48 h (100 = growth as untreated, 0 = no growth, -100 = all killed)
What all share (conditions): 10 µM

As to `O=C(Nc1cccc(-n2cc(-c3ccncc3)c(-c3ccc(O)c(Cl)c3)n2)c1)c1ccc(N2CCOCC2)c(C(F)(F)F)c1`, the growth in the test on NCI-H23 lung is 42.2%; in the test on NCI-H226 lung, 85.8%; in the test with NCI-H322M lung, 44.5%; with HOP-62 NSCLC, 41.5%; in the test with NCI-H460 lung it was 11.6%; in the test on NCI-H522 lung, 35.6%. Also, the growth was 22.9% in the test on A549/ATCC NSCLC; 8.9% (active) in the test on 786-0 renal; 62.7% with DU-145 prostate; 3.17% (active) in the test with K-562 leukemia; 21.3% in the test on MALME-3M melanoma; -30.5% (active) in the test with MDA-MB-231 breast. The growth with RXF 393 renal is -8.59% (active); with SF-268 CNS, 63.2%; with SF-295 CNS it was -39.7% (active); in the test with SF-539 CNS, -28% (active); with UACC-257 melanoma, 60.1%; with M14 melanoma, 36.8%. The growth in the test on HCT-15 colon was 16.6%.

For `c1ccc2c(c1)oc1c3c(ccc12)NCCC3`, the growth with NCI-H23 lung is 86%; in the test with NCI-H226 lung, 90.9%; with NCI-H322M lung it was 91.8%; in the test on HOP-62 NSCLC, 97.6%; in the test on NCI-H460 lung, 99%; with NCI-H522 lung, 80.9%. For the same compound, the growth with A549/ATCC NSCLC is 90.3%; in the test with 786-0 renal, 90.5%; in the test on DU-145 prostate, 103%; in the test on K-562 leukemia, 98.4%; with MDA-MB-231 breast, 90.2%; in the test with RXF 393 renal it was 107%. Besides, the growth with SF-268 CNS is 96.1%; in the test with SF-295 CNS, 118%; with SF-539 CNS, 93.4%; in the test on UACC-257 melanoma it was 95.4%; with M14 melanoma, 109%; in the test with HCT-15 colon, 81.1%.

As to `COc1ccc2c(c1)[n+]([O-])c(C#N)c(NC(=O)c1ccco1)[n+]2[O-]`, the growth with NCI-H23 lung is 99.9%; in the test on NCI-H226 lung, 97.7%; in the test with NCI-H322M lung, 95.2%; with HOP-62 NSCLC, 93.7%; in the test with NCI-H460 lung, 107%; in the test with NCI-H522 lung, 98.1%. Further, the growth was 111% in the test on A549/ATCC NSCLC; 105% with 786-0 renal; 96.2% in the test with COLO 205 colon; 92.8% in the test with K-562 leukemia; 103% in the test with MALME-3M melanoma; 92.3% with MDA-MB-231 breast. For the same compound, the growth with SF-268 CNS is 107%; with SF-295 CNS, 99.9%; with SF-539 CNS, 107%; in the test on M14 melanoma, 104%; in the test on HCT-15 colon, 99%.

With `c1ccc(CNc2ncnc3scc(-c4cccs4)c23)nc1`, the growth was 53.5% in the test on NCI-H23 lung; 68.1% in the test on NCI-H226 lung; 86.3% in the test on NCI-H322M lung; 65% in the test on HOP-62 NSCLC; 77.4% with NCI-H460 lung; 60.4% with NCI-H522 lung. The growth with A549/ATCC NSCLC was 56.6%; in the test with 786-0 renal, 79.6%; with DU-145 prostate it was 92.1%; in the test with K-562 leukemia, 42.7%; in the test with MALME-3M melanoma it was 89.5%; in the test on MDA-MB-231 breast it was 59.9%. The growth in the test on RXF 393 renal was 73.6%; with SF-268 CNS, 79.7%; in the test with SF-295 CNS it was 41.2%; with SF-539 CNS, 72.7%; in the test with UACC-257 melanoma, 46.1%; with M14 melanoma it was 70.7%. For the same compound, in the test with HCT-15 colon, the growth was 76%.

On to `Cc1cc(O)c(C(C)(C)C)cc1Sc1cc(C(C)(C)C)c(O)cc1C`, for which the growth was 44.5% in the test with NCI-H23 lung; 84.3% in the test on NCI-H226 lung; 81.6% with NCI-H322M lung; 62% in the test with HOP-62 NSCLC; 42% in the test on NCI-H460 lung; 48.3% in the test on NCI-H522 lung. Moreover, the growth is 35.2% with A549/ATCC NSCLC; 79.9% in the test with 786-0 renal; 50% in the test with DU-145 prostate; 14.6% in the test with K-562 leukemia; 73.7% with MALME-3M melanoma; -9.88% (active) in the test with MDA-MB-231 breast. In addition, the growth was 49.4% in the test on SF-268 CNS; 53.4% in the test on SF-295 CNS; 77.8% in the test on SF-539 CNS; 30.9% in the test on UACC-257 melanoma; 0.358% (active) in the test on M14 melanoma; 44.3% with HCT-15 colon.

With `N#CCCN(NC(=O)OCc1ccccc1)C(=O)OCc1ccccc1`, the growth in the test with NCI-H23 lung was 107%; in the test on NCI-H226 lung it was 115%; with NCI-H322M lung, 109%; with HOP-62 NSCLC, 120%; with NCI-H460 lung, 103%; in the test on NCI-H522 lung, 120%. For the same compound, the growth was 106% with A549/ATCC NSCLC; 97.9% with 786-0 renal; 109% with DU-145 prostate; 106% with K-562 leukemia; 105% in the test with MALME-3M melanoma; 113% in the test with MDA-MB-231 breast. Besides, the growth was 111% in the test on RXF 393 renal; 106% with SF-268 CNS; 99.1% in the test with SF-295 CNS; 106% in the test on SF-539 CNS; 107% in the test on UACC-257 melanoma; 103% in the test with M14 melanoma. Besides, the growth in the test on HCT-15 colon is 107%.

With `COc1ccc2c(c1)sc1nc(-c3ccccc3)c(-c3ccc(O)c(OC)c3)n12`, the growth with NCI-H23 lung was 88.2%; in the test on NCI-H226 lung, 94.1%; with NCI-H322M lung it was 89.7%; with HOP-62 NSCLC it was 79.1%; in the test with NCI-H460 lung it was 69.8%; in the test on NCI-H522 lung it was 76.4%. Also, the growth in the test with A549/ATCC NSCLC is 64.2%; in the test on 786-0 renal, 84.9%; with DU-145 prostate, 107%; with K-562 leukemia it was 30.7%; in the test with MDA-MB-231 breast it was 90.7%; in the test with RXF 393 renal, 104%. Moreover, the growth in the test on SF-268 CNS was 88.7%; in the test on SF-295 CNS, 81.2%; with SF-539 CNS, 86.9%; with UACC-257 melanoma it was 83.8%; with M14 melanoma, 38.1%; in the test with HCT-15 colon it was 47.1%.

In the case of `Cn1c([N+](=O)[O-])cnc1/C=C1\Oc2ccccc2C1=O`, the growth with NCI-H23 lung was -18% (active); in the test on NCI-H226 lung, -7.33% (active); in the test with NCI-H322M lung it was 18.6%; with HOP-62 NSCLC, -10.3% (active); in the test on NCI-H460 lung, -39.5% (active); in the test on NCI-H522 lung, -48.5% (active). Besides, the growth in the test on A549/ATCC NSCLC is -31.4% (active); in the test on 786-0 renal, -10.9% (active); in the test with DU-145 prostate, -8.91% (active); in the test with K-562 leukemia, 3.53% (active); in the test with MALME-3M melanoma, -71.1% (active); in the test on MDA-MB-231 breast it was -31.7% (active). For the same compound, the growth is -68.9% (active) with RXF 393 renal; -49% (active) in the test with SF-268 CNS; -1.94% (active) in the test with SF-295 CNS; -43.4% (active) in the test with SF-539 CNS; -57% (active) in the test on UACC-257 melanoma; -43.3% (active) in the test on M14 melanoma. The growth with HCT-15 colon was 6.69% (active).
